Unmarked numbers belong to inactive results.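 The calls were made as follows, unless noted: active = compounds whose dose series gives a full or clear partial fitted curve of increased nuclear translocation; inconclusive = weak partial curve or effect only at the top dose; inactive = no dose-dependent translocation response.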 Inconclusive results are not listed.

Sequence of Glucocorticoid receptor (Homo sapiens) (P04150 whole entry, looked up): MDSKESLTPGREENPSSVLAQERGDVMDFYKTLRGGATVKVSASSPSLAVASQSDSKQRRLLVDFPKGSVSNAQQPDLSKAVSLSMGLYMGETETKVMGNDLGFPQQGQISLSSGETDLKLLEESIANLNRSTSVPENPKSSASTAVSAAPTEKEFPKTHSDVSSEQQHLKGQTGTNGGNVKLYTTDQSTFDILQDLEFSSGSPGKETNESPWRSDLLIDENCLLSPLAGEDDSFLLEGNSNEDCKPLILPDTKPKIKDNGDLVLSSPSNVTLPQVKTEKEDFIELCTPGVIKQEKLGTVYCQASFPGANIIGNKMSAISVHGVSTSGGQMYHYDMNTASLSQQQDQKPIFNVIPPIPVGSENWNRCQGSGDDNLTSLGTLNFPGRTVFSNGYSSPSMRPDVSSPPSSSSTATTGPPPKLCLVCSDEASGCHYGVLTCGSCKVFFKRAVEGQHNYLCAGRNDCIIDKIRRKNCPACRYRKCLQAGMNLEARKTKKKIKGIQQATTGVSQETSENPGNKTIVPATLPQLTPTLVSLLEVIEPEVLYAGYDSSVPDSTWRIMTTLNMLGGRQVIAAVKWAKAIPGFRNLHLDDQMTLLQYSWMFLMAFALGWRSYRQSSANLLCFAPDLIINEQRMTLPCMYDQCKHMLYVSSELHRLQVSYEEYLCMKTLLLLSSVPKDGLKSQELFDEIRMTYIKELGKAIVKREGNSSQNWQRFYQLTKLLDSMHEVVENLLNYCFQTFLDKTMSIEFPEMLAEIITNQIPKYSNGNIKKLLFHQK

Test system in the first assay: not listed separately
The assay is described as follows: Stat Signaling Pathway (AID 446; active = well fitted curve in either direction with a large enough effect, not every such curve was filed as active;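 also: ME-180 cervical cancer cells given 40 pM IL-6 alongside compound; SIE-controlled beta-lactamase reporter measured as 460/530 nm FRET emission ratio; % is scaled to controls: 0 for no effect and ±100 for the full control effect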). Particulars: ME-180 (cervical carcinoma) SIE beta-lactamase reporter, IL-6 stimulated, 5 h; at 7.69 µM (top of the series) unless noted. An outline of the steps:
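Emission at 460 and 530 nm (excitation 405 nm) reports SIE-controlled beta-lactamase in ME-180 cells. Cells received compound with 40 pM IL-6 for 5 hrs at 37 C; data scaled between 300 pM IL-6 and 125 nM JAK-inhibitor controls.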
For `O=C(O)CC(CC(=O)O)n1cccc1`, the activity, negative = inhibition was -7.74%.

For `CC(C)(CN)CN`, the activity, negative = inhibition is 0.176%.

For the compound `O=C(O)NCC1CCCCC1` (tested in a mixture with another compound), the activity, negative = inhibition is -1.59%.

Turning to `O=C(O)CCC(=O)c1ccc2ccc3cccc4ccc1c2c34`, the activity, negative = inhibition is -5.24%.

Consider `O=C(O)c1cc2ccccc2c(S(=O)(=O)O)c1O`, for which the activity, negative = inhibition is 3.56%.

As for `CCCCN1CSC(=S)N(Cc2ccccc2)C1`, the activity, negative = inhibition was 2.92%.

`COCCn1c(=O)c(-c2cc(F)cc(F)c2)nc2cnc(Oc3ccccc3)nc21`: the activity, negative = inhibition is 0.0611%.

Take `S=C(Nc1ccc2cn[nH]c2c1)Nc1ccc2cn[nH]c2c1`: the activity, negative = inhibition was 1.71%.

With `CC(C)NC1(C(N)=O)CCN(Cc2ccccc2)CC1`, the activity, negative = inhibition was -5.76%.

Take `O=C1/C(=C/c2cccnc2)SC(=S)N1Cc1ccco1`: the activity, negative = inhibition is -9.72%.

`COc1ccc(-c2cc([C@H](O)[C@@H]3CCCCN3)c3ccccc3n2)cc1`: the activity, negative = inhibition is 2.85%.

As for `NCCCc1c(-c2ccccc2)nc(N)[nH]c1=O`, the activity, negative = inhibition is 9.18%.

With `c1ccc2c(CN3CCN(Cc4c[nH]c5ccccc45)CC3)c[nH]c2c1`, the activity, negative = inhibition is 5.49%.

Turning to `Cc1cnc(CNc2nc(-c3cccnc3)nc3ccccc23)cn1`, the activity, negative = inhibition is -9.76%.

As to `c1ccc2c(c1)nnn2CN1CCOCC1`, the activity, negative = inhibition is -18.4%.

For the compound `CC[C@H](C(=O)c1cccs1)C(O)(C(F)(F)F)C(F)(F)F`, the activity, negative = inhibition was -6.19%.

For the compound `N=C(N)SCc1ccc(Cl)cc1Cl` (tested in a mixture with another compound), the activity, negative = inhibition is -9.66%.

As for `O=C(O)C1(C(=O)O)CCN(S(=O)(=O)c2ccccc2)CC1`, the activity, negative = inhibition is 11.9%.

`CN(C)CCNc1nc2c(c(=O)n(C)c(=O)n2C)n1C`: the activity, negative = inhibition is 9.47%.

As to `COc1ccc(OC)c(-c2cc(C(=O)O)c3cc4ccccc4cc3n2)c1`, the activity, negative = inhibition was 4.07%.

As to `CN=C(N)/N=C(\N)Nc1cc2ccccc2c2ccccc12`, the activity, negative = inhibition is 12.7%.

On to `Oc1ccc2ccccc2c1CN(Cc1c(O)ccc2ccccc12)C1CCCCC1`, for which the activity, negative = inhibition is -14.2%.

For `CN(C)C(=O)c1ccc(-c2nc(Nc3ccncc3)c3ccccc3n2)cc1`, the activity, negative = inhibition was -6.09%.

On to `c1ccc(C(CCN2CC3CCC(CC3)C2)c2ccccc2)cc1`, for which the activity, negative = inhibition is 0.0517%.

Regarding `Cc1cn([C@H]2C[C@H](O)[C@@H](COC(N)=O)O2)c(=O)[nH]c1=O`, the activity, negative = inhibition was 6.97%.

Consider `C[C@]12CC[C@H]3c4ccc(O)cc4CC[C@@H]3[C@H]1C/C(=N/O)[C@H]2O`, for which the activity, negative = inhibition was 1.89%.

With `CCOC(=O)C1=C(C)NC(=O)N[C@@H]1c1coc2cc(C)cc(C)c2c1=O`, the activity, negative = inhibition was -5.6%.

As to `N/C(CC/C(N)=N/O)=N\O`, the activity, negative = inhibition was -0.993%.

Take `c1ccc2sc(SCCSc3nc4ccccc4s3)nc2c1`: the activity, negative = inhibition was 2.32%.

Take `O=C(O)[C@@H](c1ccccc1)[C@@H](C(=O)O)c1ccccc1`: the activity, negative = inhibition was -0.514%.

As to `O=C(O)c1nn(-c2ccccc2-c2n[nH]c(=O)[nH]c2=O)c(=O)[nH]c1=O`, the activity, negative = inhibition is 6.32%.

For `NNC(=O)c1ccc[n+](CCc2ccccc2)c1`, the activity, negative = inhibition was -0.167%.

Take `CN(Cc1cc(Cl)cc(Cl)c1O)Cc1c(O)ccc2ccccc12`: the activity, negative = inhibition was -1.99%.

As for `NS(=O)(=O)c1cc2c(cc1Cl)=NC(CCC(=O)O)=NS=2(=O)O`, the activity, negative = inhibition was 10.8%.

Consider `CC[C@H]1CN(C)[C@H]2Cc3c([nH]c4ccccc34)C(=O)C[C@H]1[C@H]2C(=O)OC`, for which the activity, negative = inhibition was 8.84%.

On to `O=C(O)[C@@H]1[C@@H](C(=O)O)[C@]23C[C@@]2(C(=O)O)[C@]2(C(=O)O)CCC3=C3CCCC312`, for which the activity, negative = inhibition is -2.48%.

For `CCCn1cnc2c(SCc3ccc(Cl)cc3)nc(N)nc21`, the activity, negative = inhibition was -5.52%.

Turning to `Clc1cc2c(c(CSC3=NCN(CC4CC4)CN3)c1)OCOC2`, the activity, negative = inhibition was 0.512%.

For the compound `CCOC(=S)SCC(=O)O`, the activity, negative = inhibition was 16.6%.

Regarding `C[N+](C)(N)CCC[N+](C)(C)N`, the activity, negative = inhibition is 8.44%.

A further assay concerns the target Glucocorticoid receptor (Homo sapiens) (UniProt P04150). The assay can be described thus: GR-GFP Redistribution (AID 450). Also: potency is read from the fitted curve at half-maximal effect. The following applies: U2OS GR-GFP nuclear translocation, laser cytometry, 2 h.
For the compound `O=C(O)CC(CC(=O)O)n1cccc1`, the Potency is over 46 µM.

As for `CC(C)(CN)CN`, the Potency was over 46 µM.

Regarding `O=C(O)NCC1CCCCC1` (tested in a mixture with another compound), the Potency is over 46 µM.

Turning to `O=C(O)CCC(=O)c1ccc2ccc3cccc4ccc1c2c34`, the Potency was over 46 µM.

For `O=C(O)c1cc2ccccc2c(S(=O)(=O)O)c1O`, the Potency was over 46 µM.

As for `CCCCN1CSC(=S)N(Cc2ccccc2)C1`, the Potency is over 46 µM.

In the case of `COCCn1c(=O)c(-c2cc(F)cc(F)c2)nc2cnc(Oc3ccccc3)nc21`, the Potency was over 9.22 µM.

For `S=C(Nc1ccc2cn[nH]c2c1)Nc1ccc2cn[nH]c2c1`, the Potency is over 46 µM.

In the case of `CC(C)NC1(C(N)=O)CCN(Cc2ccccc2)CC1`, the Potency is over 46 µM.

Regarding `O=C1/C(=C/c2cccnc2)SC(=S)N1Cc1ccco1`, the Potency is over 46 µM.

Regarding `COc1ccc(-c2cc([C@H](O)[C@@H]3CCCCN3)c3ccccc3n2)cc1`, the Potency was over 46 µM.

On to `NCCCc1c(-c2ccccc2)nc(N)[nH]c1=O`, for which the Potency was over 46 µM.

Turning to `c1ccc2c(CN3CCN(Cc4c[nH]c5ccccc45)CC3)c[nH]c2c1`, the Potency is over 46 µM.

Consider `Cc1cnc(CNc2nc(-c3cccnc3)nc3ccccc23)cn1`, for which the Potency is over 46 µM.

In the case of `c1ccc2c(c1)nnn2CN1CCOCC1`, the Potency was over 46 µM.

Take `CC[C@H](C(=O)c1cccs1)C(O)(C(F)(F)F)C(F)(F)F`: the Potency was over 46 µM.

In the case of `N=C(N)SCc1ccc(Cl)cc1Cl` (tested in a mixture with another compound), the Potency was over 46 µM.

Take `O=C(O)C1(C(=O)O)CCN(S(=O)(=O)c2ccccc2)CC1`: the Potency is over 46 µM.

With `CN(C)CCNc1nc2c(c(=O)n(C)c(=O)n2C)n1C`, the Potency is over 46 µM.

As for `COc1ccc(OC)c(-c2cc(C(=O)O)c3cc4ccccc4cc3n2)c1`, the Potency is over 46 µM.

Turning to `CN=C(N)/N=C(\N)Nc1cc2ccccc2c2ccccc12`, the Potency was over 46 µM.

For `Oc1ccc2ccccc2c1CN(Cc1c(O)ccc2ccccc12)C1CCCCC1`, the Potency is over 46 µM.

Consider `CN(C)C(=O)c1ccc(-c2nc(Nc3ccncc3)c3ccccc3n2)cc1`, for which the Potency was over 46 µM.

With `c1ccc(C(CCN2CC3CCC(CC3)C2)c2ccccc2)cc1`, the Potency was over 46 µM.

As to `Cc1cn([C@H]2C[C@H](O)[C@@H](COC(N)=O)O2)c(=O)[nH]c1=O`, the Potency is over 46 µM.

`C[C@]12CC[C@H]3c4ccc(O)cc4CC[C@@H]3[C@H]1C/C(=N/O)[C@H]2O`: the Potency was over 46 µM.

As for `CCOC(=O)C1=C(C)NC(=O)N[C@@H]1c1coc2cc(C)cc(C)c2c1=O`, the Potency is over 46 µM.

`N/C(CC/C(N)=N/O)=N\O`: the Potency is over 46 µM.

For `c1ccc2sc(SCCSc3nc4ccccc4s3)nc2c1`, the Potency is over 46 µM.

Consider `O=C(O)[C@@H](c1ccccc1)[C@@H](C(=O)O)c1ccccc1`, for which the Potency is over 46 µM.

For the compound `O=C(O)c1nn(-c2ccccc2-c2n[nH]c(=O)[nH]c2=O)c(=O)[nH]c1=O`, the Potency was over 46 µM.

For `NNC(=O)c1ccc[n+](CCc2ccccc2)c1`, the Potency is over 46 µM.

Turning to `CN(Cc1cc(Cl)cc(Cl)c1O)Cc1c(O)ccc2ccccc12`, the Potency is over 46 µM.

Regarding `NS(=O)(=O)c1cc2c(cc1Cl)=NC(CCC(=O)O)=NS=2(=O)O`, the Potency is over 46 µM.

With `CC[C@H]1CN(C)[C@H]2Cc3c([nH]c4ccccc34)C(=O)C[C@H]1[C@H]2C(=O)OC`, the Potency was over 46 µM.

As for `O=C(O)[C@@H]1[C@@H](C(=O)O)[C@]23C[C@@]2(C(=O)O)[C@]2(C(=O)O)CCC3=C3CCCC312`, the Potency was over 46 µM.

Consider `CCCn1cnc2c(SCc3ccc(Cl)cc3)nc(N)nc21`, for which the Potency is over 46 µM.

As for `Clc1cc2c(c(CSC3=NCN(CC4CC4)CN3)c1)OCOC2`, the Potency is over 46 µM.

Take `CCOC(=S)SCC(=O)O`: the Potency was over 46 µM.

For `C[N+](C)(N)CCC[N+](C)(C)N`, the Potency was over 46 µM.

The values above are taken from PubChem BioAssay (NCATS).
